The values that follow come from ChEMBL document CHEMBL4513216, “Probing the Open Global Health Chemical Diversity Library for Multistage-Active Starting Points for Next-Generation Antimalarials” (ACS Infect Dis, 2020).

The whole screen tested about 69,000 compounds, of which about 8,600 (12%) showed an effect of 50% or more. The full list was thinned out, with strong results kept by preference.

In the test the test system is Plasmodium berghei. Briefly: Screen against P. berghei liver stage (PbLuc), transformed with Luciferase, at 10uM. The settings on record: tested at 10 uM. Format: functional, HepG2.
Turning to `O=C(c1ccncn1)N1CCC[C@]2(C[C@@H](OCc3ccccn3)CO2)C1`, the INHIBITION worked out at 43.9%.
Next, `OC(CNCc1nnc2ccccn12)c1ccc2c(c1)OCO2` (centres undefined): -10.8%; `Cc1noc(C(C)N2CCC(c3nc4ccccc4[nH]3)CC2)n1` (centres undefined): 35.4%.
With `Cc1cncc(C(=O)N2CCCC(O)(CN3CCCC3)C2)c1` (centres undefined) the figure was 4.13%; with `CCCN(Cc1ccccc1O)S(=O)(=O)N(C)CC`, -58%.
Consider `COC[C@@]12CCC[C@@H]1CN(C(=O)COc1ccccc1OC)C2`, for which the INHIBITION is given as 19.5%.
Consider `Cc1cc(N2CCCN(C(=O)CSCC3CC3)CC2)ccn1`, for which the INHIBITION is on record as 37.6%.
With `COc1ccc(CCN2C(=O)O[C@@H]3CN(C4CCSCC4)C[C@@H]32)cc1` the figure was 47.6%.
As for `CCC(NC(=O)C1CCN(S(C)(=O)=O)CC1)c1ccc(OC)cc1` (centres undefined), the INHIBITION was 73.6%.
Next, `Cc1cc(C)n(CC2CCCCN2C(=O)CCc2ccncc2)n1` (centres undefined): 4.52%.
With `CC(C)c1ncc2c(n1)CN(Cc1cccc3c1OCCO3)CC2` the figure was 37.7%.
With `CN(C)c1nc2cn(C3CCSCC3)c(=O)c-2c[nH]1` the figure was 18.65%; with `Cc1nc(CN(C)C2CCN(CCCOc3ccccc3)C2)no1` (centres undefined), 31.9%; with `CN(C)C(=O)N1CCN(C(=O)c2ccn3cncc3c2)CC1`, 15.1%.
As for `CN(c1ccc(C(=O)NCCCN2CCCCC2)c(Cl)c1)S(C)(=O)=O`, the INHIBITION is recorded as 70.4%.
With `O=C(NCc1nc(NC2CCCC2)c2cc(Cl)ccc2n1)c1cncs1` the figure was 68.6%.
In the case of `O=S(=O)(CCNCc1ccc2c(c1)CCO2)N1CCOCC1`, the INHIBITION was found to be -3.19%.
As to `CCCS(=O)(=O)N1CCc2nc(N3CCOCC3)nc(N(C)C)c2C1`, the INHIBITION is 43.8%.
With `CCn1c(CC2CCN(S(=O)(=O)c3cccs3)CC2)nn(C)c1=O` the figure was 41.5%; with `O=C(Nc1nc(-c2ccccc2)ns1)N1CC[C@H](O)C1`, 9.79%.
With `COc1ccccc1CC(C)CC(=O)N(C)Cc1cc(C)on1` (centres undefined) the figure was 14.7%.
With `c1cnc(N2CCCC3(CCN(CC4CCC4)C3)C2)nc1` (centres undefined) the figure was 55.5%; with `COC(=O)c1ccccc1S(=O)(=O)NC(=O)c1cccc2c1OCCO2`, -7.36%.
As for `O=c1oc(-c2ccc(F)cc2)nn1CN1CCN(CC2CC2)CC1`, the INHIBITION was 30.6%.
Next, `Cc1ccsc1CN1CCC2(CC1)CC(OCc1cccnc1)CO2` (centres undefined): 26%; `CCO[C@H]1CC[C@H]2[C@H]1OCCN2C(=O)COc1ccccc1`: 34.9%; `O=C(CCOc1ccc(Cl)cc1)N1CCN(c2cnccn2)CC1`: 3.19%.
With `COCCN1CCC(CNc2nc3ccccc3o2)CC1` the figure was 61%; with `COCCNc1ncc(-c2cccc(F)c2)c(-c2nccn2C)n1`, 25.8%; with `O=C1[C@@H]2CCN(Cc3ccoc3)C[C@@H]2OCCN1Cc1cccnc1`, 12.5%.
With `Cc1cnn(CC2CN(c3ncnc4ccccc34)CCO2)c1` (centres undefined), the INHIBITION is given as 64.4%.
On to `CN(C)CCNC(=O)c1noc2c1CN(C(=O)N(C)C)CC2`, for which the INHIBITION was 28.2%.
For `N#Cc1ccc(NC(=O)C2CSCN2)cc1` (centres undefined), the INHIBITION worked out at 39%.
For `CCOCC(=O)N1CCC(Oc2ccc(C(F)(F)F)cn2)CC1`, the INHIBITION is given as 11.8%.
For `N[C@@H]1CCC[C@@H](Oc2ccc(F)cc2Oc2ccccc2)[C@@H]1O`, the INHIBITION was found to be 54.4%.
Turning to `Cc1cccnc1CN(C)c1ncnc2[nH]ccc12`, the INHIBITION turned out to be -76.9%.
Consider `CC1CCN(C(=O)CSCc2nc(C3CC3)no2)CC1`, for which the INHIBITION was -42.2%.
Next, `Cc1ccc2nc(-c3cnc(N)nc3)c(C)c(C(=O)N(C)C)c2c1`: 50.5%.
With `CC(C)N(C)CC(=O)N(C)Cc1nc(C(F)(F)F)cs1` the figure was 22.7%; with `Cc1ccc(N2CCCc3sc(C(=O)NCc4ccncc4)nc32)nn1`, 42.5%; with `OC(c1cnn(-c2ccccc2)c1)C(F)(F)F` (centres undefined), 26.5%.
For `C1CC(NCC2CC2)CN(Cc2noc(C3CC3)n2)C1` (centres undefined), the INHIBITION is on record as 19.5%.
Next, `CC(C)(C)c1cc(CNC(=O)c2cc(COc3ccccc3)[nH]n2)[nH]n1`: -47%; `O=C(c1cccs1)N1CCOCC2(C1)CN(c1cccnc1)C(=O)CO2` (centres undefined): 0.618%.
Next, `CCOc1cc(CNc2nnn(C)n2)ccc1OCc1ccc(Cl)cc1`: 63.1%; `Cn1cc(N2CC3(CCN(C(=O)c4cccn4C)CC3)OCC2=O)cn1`: 73%.
Next, `CCC(C(=O)NCC1=CCCN(C)C1)c1ccccc1` (centres undefined): 0.348%; `Cc1cccnc1NC(=O)C1(n2cnnn2)CCCCC1`: 49.5%.
Take `COCCC(=O)N1CCC2(CCN(Cc3cccc(F)c3)C2)C1` (centres undefined): the INHIBITION is listed as 57.9%.
Next, `Cc1ccc(C(=O)N2Cc3c(CN4CCCCC4)nn(C)c3C2)o1`: 28.4%; `O=S(=O)(Cc1cccc(F)c1)Nc1cc(Cl)ccn1`: 11.9%; `CS(=O)(=O)Nc1ccc(CNC(=O)CN2CCc3ccccc32)cc1`: 16.6%.
Next, `Cc1ccc(-c2noc(C3CCN3C(=O)c3cc[nH]n3)n2)s1` (centres undefined): 85%.
As for `O=C(NCCCN1CCOCC1)c1ccc(Cl)cc1Cl`, the INHIBITION is -4.52%.
Next, `O=C1CC(c2ccccc2)C2(CCN(CC3CC3)CC2)N1` (centres undefined): 31.2%.
Next, `Cc1nc(NC(=O)CNC(=O)c2c(F)cccc2Cl)n[nH]1`: -8.69%.
Next, `CC(C)(CNCc1ccc(OCc2cscn2)cc1)C(N)=O`: -47%; `Cc1cc(C(O)CCNC(=O)c2ccc(Cl)s2)c(C)o1` (centres undefined): -1.04%.
Consider `CC[C@@H](CO)Nc1nccc(-c2c[nH]c3cc(C(=O)OC)ccc23)n1`, for which the INHIBITION is recorded as 69.3%.
